Unmarked numbers belong to inactive results. Inconclusive results are not listed. Active and inactive are the calls of the source. Unless noted, calls follow the shape of the dose curve; as a rule, active = well fitted curve in the direction sought with a large enough effect in the repeat runs; inconclusive = weak or mixed curves; inactive = no such curve, though single readings can be large; an effect the other way counts as inactive or inconclusive.

Test [1] can be described thus: qHTS assay to identify small molecule antagonists of the estrogen receptor beta (ER-beta) signaling pathway - cell viability counter screen (AID 1259382).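 Also: HEK293T cells carrying ER-beta-UAS-bla reporter stimulated with estradiol; series mostly up to about 92 µM; nearly all actives have a fitted effect of over 55% in size.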 Put shortly: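 HEK293T ER-beta-UAS-bla, 2% charcoal-stripped FBS; compounds + 1nM E2 16 hr 37C; CellTiter-Glo luminescence, 30 min RT.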
The target of test [2] is Estrogen receptor (Homo sapiens) (UniProt P03372). The experiment in a line: qHTS assay to identify small molecule agonists of the estrogen receptor alpha (ER-alpha) signaling pathway in the presence of an antagonist (AID 1259383; calls by dose curve; also: top concentration of the series differs between compounds; nearly all actives have a fitted effect of over 15% in size). In short, it runs like this: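 ER-alpha agonism measured under antagonist challenge: 10.0nM ICI-182,780 (final) plus compound, 15 concentrations, 22hr, VM7Luc4E2 ERE-luciferase cells. Read by luminescence.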
Chain of Estrogen receptor (Homo sapiens) (P03372 whole entry, looked up): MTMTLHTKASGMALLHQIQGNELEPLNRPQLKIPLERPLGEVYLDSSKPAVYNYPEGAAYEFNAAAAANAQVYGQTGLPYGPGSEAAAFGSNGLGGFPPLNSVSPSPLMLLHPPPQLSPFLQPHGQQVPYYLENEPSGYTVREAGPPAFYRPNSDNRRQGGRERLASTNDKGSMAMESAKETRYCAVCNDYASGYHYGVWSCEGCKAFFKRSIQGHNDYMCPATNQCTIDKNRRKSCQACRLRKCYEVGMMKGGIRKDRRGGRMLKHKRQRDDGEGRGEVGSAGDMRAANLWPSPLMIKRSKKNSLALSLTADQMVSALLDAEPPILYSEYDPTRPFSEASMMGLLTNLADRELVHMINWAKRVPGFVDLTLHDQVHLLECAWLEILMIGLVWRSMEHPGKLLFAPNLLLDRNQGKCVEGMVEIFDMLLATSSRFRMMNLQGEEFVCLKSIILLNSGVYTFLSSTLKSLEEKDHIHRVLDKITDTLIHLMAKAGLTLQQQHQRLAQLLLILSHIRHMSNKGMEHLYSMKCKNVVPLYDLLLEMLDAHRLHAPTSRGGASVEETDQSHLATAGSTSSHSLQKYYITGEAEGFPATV

Test [3] in a line: qHTS assay to identify small molecule agonists of the estrogen receptor alpha (ER-alpha) signaling pathway in the presence of an antagonist - cell viability counter screen (AID 1259386).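 Also: series mostly up to about 92 µM; cells exposed to compounds for 22 h at 37 °C before the viability read; nearly all actives have a fitted effect of over 30% in size.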 Put shortly: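 Steps: 5-day stripped-FBS culture; seed and incubate 24hr; add ICI-182,780 (10.0nM final); pin 15-point compound titration; incubate 22hr at 37C; add CellTiter-Fluor at 21hr; read fluorescence.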
(In general: qHTS replaces the single test concentration by a dilution series.)

Test [4] concerns the target Progesterone receptor (Homo sapiens) (UniProt P06401). Kind of test: qHTS assay to identify small molecule agonists of the progesterone receptor (PR) signaling pathway (AID 1346784; calls by dose curve; also: nearly all actives have a fitted effect of over 30% in size). Put shortly: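 HEK 293T PR-UAS-bla reporter cells, 2% charcoal-stripped FBS; 6 hr settle at 37C/5% CO2, compound (DMSO) 16 hr, LiveBLAzer B/G FRET substrate 2 hr RT, fluorescence intensity read.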

For test [5] the target is unchanged. The experiment in a line: qHTS assay to identify small molecule antagonists of the progesterone receptor (PR) signaling pathway (AID 1346795; active = well fitted inhibition curve with a large enough effect in the signal ratio in the repeat runs, not every such curve was filed as active; the % refers to the signal ratio; also: potency is read from the fitted curve at half-maximal effect). In short, it runs like this:
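Beta-lactamase reporter, HEK293T PR-UAS-bla line; 2% charcoal-stripped FBS; 6 hr pre-incubation, 37C/5% CO2. Compound + R5020 1 nM final, 16 hr. LiveBLAzer B/G FRET substrate, 2 hr RT; fluorescence intensity read.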

Test [6] is described as follows: qHTS assay to identify small molecule antagonists of the progesterone receptor (PR) signaling pathway - cell viability counter screen (AID 1346798). Also: series mostly up to about 92 µM; nearly all actives have a fitted effect of over 50% in size. Put shortly:
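Luminescence readout (CellTiter-Glo, 30 min, RT) of viability in PR-UAS-bla HEK293T cells exposed to compound and R5020 agonist for 16 hr at 37C, 5% CO2; run in the same wells as the beta-lactamase reporter read.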

Test [7] in a line: qHTS assay to identify small molecule agonists of the progesterone receptor (PR) signaling pathway - cell viability counter screen (AID 1346799; calls by dose curve; also: nearly all actives have a fitted effect of over 45% in size). Put shortly:
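HEK293T PR-UAS-bla, 3,000 cells/well, 2% charcoal-stripped FBS; 6 h settle, compound 16 h at 37C/5% CO2; LiveBLAzer 2 h RT, then CellTiter-Glo 30 min RT, luminescence read.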

The nature of test [8]: qHTS assay to identify small molecule antagonists of the TGF-beta/Smad signaling pathway - cell viability counter screen (AID 1346824). Also: nearly all actives have a fitted effect of over 50% in size. Put shortly:
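SBE-bla HEK 293T cells, incubated overnight, then compound plus 0.25 ng/mL TGF-beta1 (stock added) for 5 hr at 37 C. Viability was read in the same wells by CellTiter-Glo luminescence after 30 min at room temperature.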

The nature of test [9]: qHTS assay to identify small molecule agonists or antagonists of the thyroid stimulating hormone receptor (TSHR) signaling pathway - wild type cell line counter screen (AID 1259384; calls by dose curve). Put shortly:
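Wild-type Hek293 cells, 800/well, 18 h at 37C, then compound with Ro20-1724 for 30 min RT. cAMP by HTRF (cAMP-d2/anti-cAMP cryptate), 1 h RT, fluorescence read. 15 concentrations, triplicates.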

For test [10], the target named is Thyrotropin receptor (Homo sapiens) (UniProt P16473). Kind of test: qHTS assay to identify small molecule antagonists of the thyroid stimulating hormone receptor (TSHR) signaling pathway (AID 1259385; calls by dose curve; also: nearly all actives have a fitted effect of over 20% in size). Put shortly:
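TSHR-HEK293 cells (800/well) plated 18 h, then compounds with Ro20-1724 and TSH at 1.5 ng/mL final, 30 min at room temperature. cAMP quantified by HTRF (cAMP-d2/anti-cAMP-cryptate, 1 h); 15 concentrations in triplicate.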
% is scaled to controls: 0 for no effect and ±100 for the full control effect.

Chain of Progesterone receptor (Homo sapiens) (P06401 whole entry, looked up): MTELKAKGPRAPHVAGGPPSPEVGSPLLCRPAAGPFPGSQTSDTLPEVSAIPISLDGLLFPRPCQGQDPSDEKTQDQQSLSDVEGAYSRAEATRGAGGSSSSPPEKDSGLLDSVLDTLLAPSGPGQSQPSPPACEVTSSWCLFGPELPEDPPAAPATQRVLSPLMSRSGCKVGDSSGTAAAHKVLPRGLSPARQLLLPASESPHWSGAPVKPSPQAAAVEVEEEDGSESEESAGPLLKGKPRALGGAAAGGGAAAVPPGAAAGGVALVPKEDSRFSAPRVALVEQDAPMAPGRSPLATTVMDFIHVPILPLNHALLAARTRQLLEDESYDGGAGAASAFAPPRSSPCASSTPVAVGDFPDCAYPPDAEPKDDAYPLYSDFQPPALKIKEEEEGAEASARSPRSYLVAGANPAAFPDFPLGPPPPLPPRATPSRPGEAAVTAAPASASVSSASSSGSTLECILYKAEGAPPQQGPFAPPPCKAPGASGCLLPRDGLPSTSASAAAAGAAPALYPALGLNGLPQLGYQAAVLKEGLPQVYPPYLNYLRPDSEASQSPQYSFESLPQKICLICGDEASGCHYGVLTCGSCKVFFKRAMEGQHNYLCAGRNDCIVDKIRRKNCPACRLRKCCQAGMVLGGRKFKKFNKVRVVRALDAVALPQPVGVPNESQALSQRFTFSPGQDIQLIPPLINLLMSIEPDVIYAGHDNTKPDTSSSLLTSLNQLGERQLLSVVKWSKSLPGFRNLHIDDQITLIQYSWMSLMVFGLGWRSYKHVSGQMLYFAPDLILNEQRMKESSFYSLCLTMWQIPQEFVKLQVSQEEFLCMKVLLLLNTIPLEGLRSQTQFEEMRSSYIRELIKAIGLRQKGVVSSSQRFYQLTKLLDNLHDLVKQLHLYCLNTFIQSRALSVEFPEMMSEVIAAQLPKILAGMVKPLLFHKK
Chain of Thyrotropin receptor (Homo sapiens) (P16473 whole entry, looked up): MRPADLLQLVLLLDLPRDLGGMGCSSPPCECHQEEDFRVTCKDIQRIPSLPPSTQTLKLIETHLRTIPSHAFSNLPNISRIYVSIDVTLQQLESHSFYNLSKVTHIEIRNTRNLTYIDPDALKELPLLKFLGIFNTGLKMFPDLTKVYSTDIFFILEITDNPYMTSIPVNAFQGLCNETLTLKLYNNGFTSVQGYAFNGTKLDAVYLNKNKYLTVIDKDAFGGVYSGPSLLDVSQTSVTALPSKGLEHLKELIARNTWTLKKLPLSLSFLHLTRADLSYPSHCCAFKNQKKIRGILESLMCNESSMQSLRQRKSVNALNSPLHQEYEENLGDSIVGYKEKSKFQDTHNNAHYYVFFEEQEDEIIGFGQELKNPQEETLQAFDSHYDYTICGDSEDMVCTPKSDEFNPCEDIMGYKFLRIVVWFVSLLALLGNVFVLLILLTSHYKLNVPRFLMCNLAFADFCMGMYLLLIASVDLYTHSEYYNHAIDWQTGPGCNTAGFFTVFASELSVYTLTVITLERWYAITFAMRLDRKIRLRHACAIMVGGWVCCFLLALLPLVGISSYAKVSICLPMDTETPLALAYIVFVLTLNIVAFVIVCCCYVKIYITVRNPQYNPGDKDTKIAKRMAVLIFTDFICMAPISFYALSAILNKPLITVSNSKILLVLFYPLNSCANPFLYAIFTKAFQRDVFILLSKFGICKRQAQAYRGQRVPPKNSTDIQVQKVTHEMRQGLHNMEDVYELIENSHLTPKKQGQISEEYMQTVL

`Nc1ccc(/C=C/c2ccc(N)cc2S(=O)(=O)O)c(S(=O)(=O)O)c1`: the activity change, negative = cytotoxicity is 6.78% [at 0.349 µM] in test [1], 0.0708% [at 0.349 µM] in test [3], 0.087% [at 0.348 µM] in test [6] and -4.84% [at 0.349 µM] in [7]. Moreover, the activation in test [2] was 0.0248% [at 0.349 µM]; in test [4], 0.0887% [at 0.349 µM]. Moreover, the activity change, negative = inhibition in [5] is 3.92% [at 0.348 µM].

For the molecule `CC(C)COC(=O)CC(C(=O)OCC(C)C)S(=O)(=O)O` (centres undefined), the result in [1], in [2] and in [8] was inactive. For the same molecule, the Potency result in test [3], in test [4], in test [5] and in test [6] was “inactive” in each case.

On to `CC(CC(=O)O)CC(C)(C)C` (centres undefined), for which the molecule was classed as inactive in [1] and in [2]. The Potency result in [3], in test [4], in test [5], in [6] and in test [7] was “inactive” each time.

`O=S(=O)(O)SSS(=O)(=O)O`: the molecule was classed as inactive in [1], in test [9], in test [10] and in [8]. Besides, the Potency entry in [4], in test [5], in [6] and in test [7] was “inactive” throughout.

For the molecule `C=CCOc1cc(Cl)ccc1C(=O)NCCN(CC)CC`, the molecule was called inactive in test [1], in [9], in [10] and in test [8]. Further, the Potency result in [3], in [4], in test [5], in test [6] and in [7] was “inactive” each time.

Consider `C=C(C)C(=O)OCCCCCCOC(=O)C(=C)C`, for which the outcome in [1], in test [9], in test [10] and in test [8] was inactive. Besides, the Potency result in test [3], in [4], in test [5], in [6] and in test [7] was “inactive” each time.

For `C/C=C(\C)C(=O)OCC/C=C\CC`, the molecule was classed as inactive in test [1], in test [9], in test [10] and in test [8]. In addition, the Potency result in test [3], in test [4], in test [5], in test [6] and in test [7] was “inactive” in each case.

As for `SCCSCCS`, the outcome in test [1], in [9], in [10] and in test [8] was inactive. For the same molecule, the Potency entry in [3], in test [4], in test [5], in test [6] and in test [7] was “inactive” each time.

On to `CCNC(=O)/C=C/c1cccc(Br)c1`, for which the call in [1], in test [9], in [10] and in test [8] was inactive. Further, the Potency result in test [3], in [4], in test [5], in test [6] and in test [7] was “inactive” throughout.

Consider `Nc1cc(S(=O)(=O)O)ccc1S(=O)(=O)O`, for which the call in [1], in [9], in test [10] and in test [8] was inactive. For the same molecule, the Potency result in [3], in test [5], in test [6] and in test [7] was “inactive” in each case.

Regarding `O=S(=O)(O)c1cc(O)ccc1O`, the call in test [1], in test [9], in [10] and in [8] was inactive. Further, the Potency entry in test [3], in test [4], in test [5], in [6] and in test [7] was “inactive” throughout.

Turning to `COc1ccc(OC)c(NC(=O)CC(C)=O)c1`, the molecule was called inactive in test [1], in [9], in [10] and in [8]. The Potency entry in [4], in test [5] and in [6] was “inactive” throughout.

For `O=C(O)C(=O)Nc1cccc(-c2nn[nH]n2)c1`, the result in [1], in [9], in test [10] and in test [8] was inactive. The Potency result in [3], in [4], in [5], in [6] and in test [7] was “inactive” each time.

In the case of `O=c1[nH]c(=O)c2ccccc2o1`, the molecule was classed as inactive in test [1], in test [9], in test [10] and in test [8]. Besides, the Potency result in [3], in test [4], in [5], in [6] and in test [7] was “inactive” throughout.

`CCOC(=O)OCC/C(SC(=O)OCC)=C(\C)N(C=O)Cc1cnc(C)nc1N`: the molecule was called inactive in test [1], in [9], in [10] and in test [8]. For the same molecule, the Potency result in [3], in test [4], in [5], in test [6] and in test [7] was “inactive” each time.

For the molecule `BrC/C=C/CBr`, the activity change, negative = cytotoxicity was 3.59% [at 19 µM] in test [1], 2.04% [at 19 µM] in [3], 20.7% [at 18.9 µM] in test [6] and 0% [at 19 µM] in test [7]. Further, in [9], the cAMP activity change was -5.59% [at 18.9 µM]. The figures for the activity change, negative = inhibition in test [10] and in test [5] were -1.56% [at 19 µM] and -3.92% [at 18.9 µM], respectively. In addition, the activation in test [4] is 1.6% [at 19 µM]. Besides, in test [8], the viability change, negative = cytotoxic is 0.16% [at 15.8 µM].

Turning to `CCCCC[Si](OCC)(OCC)OCC`, the call in test [1], in test [9], in [10] and in test [8] was inactive. Moreover, the Potency result in test [3], in test [4] and in [5] was “inactive” throughout.

For `O=c1cc(O)c(Cl)c[nH]1`, the molecule was called inactive in test [1], in [9], in [10] and in test [8]. The Potency entry in test [3], in test [6] and in test [7] was “inactive” throughout.

With `O=C1NC2NC(=O)NC2N1` (centres undefined), the result in test [1], in test [9], in [10] and in test [8] was inactive. Also, the Potency result in [3], in test [4], in test [5] and in test [6] was “inactive” throughout.

In the case of `CN(C1CCCCC1)S(=O)(=O)c1ccccc1N`, the molecule was classed as inactive in test [1], in [9], in test [10] and in test [8]. Moreover, the Potency entry in test [3], in [4], in test [6] and in test [7] was “inactive” throughout. For the same molecule, the Potency in [5] is 17.2 µM (active).

For `C=C(C)C(=O)OC`, the result in test [1], in test [9], in test [10] and in test [8] was inactive. The Potency result in test [3], in test [4], in test [5], in test [6] and in [7] was “inactive” in each case.

In the case of `CC(C)COC(=O)COc1ccc(Cl)cc1Cl`, the molecule was called inactive in test [1], in [9], in [10] and in [8]. In addition, the Potency result in [3], in [4], in [5], in test [6] and in test [7] was “inactive” each time.

`NS(=O)(=O)c1cc2c(cc1Cl)NC(CC1CCCC1)NS2(=O)=O` (centres undefined): the molecule was called inactive in test [1], in test [9], in [10] and in test [8]. For the same molecule, the Potency entry in test [3], in test [4], in test [5], in test [6] and in test [7] was “inactive” throughout.

`CCCCCCCCCOCC1CO1` (centres undefined): the molecule was classed as inactive in test [1], in [9] and in [10]. Further, the Potency result in test [3], in test [4], in test [6] and in [7] was “inactive” in each case.

Values taken from PubChem BioAssay (Tox21).
